Test results as given in PubChem BioAssay (EPA / NIEHS).
Activity calls are given as the source filed them. The calls were made as follows: active = hit-call score of the fitted dose curve at least 0.9, where 1 is the maximum; inactive = score below 0.9.

What was measured:
[1] = ATG_CRE_CIS: Attagene CIS-FACTORIAL HepG2 Assay for human cAMP Responsive Element (CRE) binding protein 3 (AID 2282926); details: HepG2 CRE cis-reporter, Attagene multiplexed mRNA; actives raise or lower the signal
How it was run: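 Human liver HepG2, transient MRTU transfection, 24 h compound exposure. Total RNA → oligo(dT) RT → PCR → 6-FAM primer extension → HpaI cut → CE. Activity called both directions vs DMSO.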

[2] = molecular target: CCAAT/enhancer-binding protein beta (Homo sapiens) (UniProt P17676); test: ATG_C_EBP_CIS: Attagene CIS-FACTORIAL HepG2 Assay for human CCAAT/Enhancer Binding Protein (C/EBP) beta (AID 2282927); details: HepG2 Attagene cis-factorial transcription factor reporter; actives raise or lower the signal
How it was run: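 Following a 24 h incubation with test chemical, transfected HepG2 cells yielded RNA whose reporter transcripts were quantified by RT-PCR and fluorescent capillary electrophoresis, with DMSO serving as baseline for bidirectional fitting.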

[3] = ATG_CMV_CIS: Attagene CIS-FACTORIAL HepG2 Assay for human CMV (Internal Marker) (AID 2282928); details: HepG2 CMV promoter reporter, transcription factor profiling; actives raise or lower the signal;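 also: endpoint acts as a background internal control marker rather than a target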
How it was run: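 HepG2 cells transiently transfected with multiple cis-regulated reporter units; 24 h compound exposure. Reporter mRNA quantified by RT-PCR, 6-FAM primer-extension labeling, HpaI digestion and capillary electrophoresis; bidirectional fitting against DMSO baseline.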

[4] = ATG_DR4_LXR_CIS: Attagene CIS-FACTORIAL HepG2 Assay for human Liver X Receptor (LXR), DR4 submotif (AID 2282929); details: HepG2 Attagene DR4 cis-reporter, mRNA transcription; actives raise or lower the signal
How it was run: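 Cells were transfected with multiple reporter transcription units, exposed to chemicals for 24 hours, then lysed for RNA. Reporter mRNA induction was measured by RT-PCR with capillary electrophoresis detection and fitted in both directions relative to DMSO.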

[5] = molecular target: Aryl hydrocarbon receptor (Homo sapiens) (UniProt P35869); test: ATG_Ahr_CIS: Attagene CIS-FACTORIAL HepG2 Assay for human Aryl Hydrocarbon Receptor (Ahr) (AID 2282930); details: HepG2 AhR cis-factorial reporter transcription; actives raise or lower the signal
How it was run: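 Values derive from bidirectional fitting against DMSO negative control. Underlying signal: cis-element reporter mRNA in transiently transfected HepG2, harvested 24 h post-dose and measured by RT-PCR plus capillary electrophoresis.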

[6] = ATG_AP_1_CIS: Attagene CIS-FACTORIAL HepG2 Assay for human Activator Protein 1 (AP-1) (AID 2282931); details: HepG2 Attagene cis-factorial AP-1 reporter mRNA; actives raise or lower the signal
How it was run: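 Endogenous transcription-factor activity in human HepG2 liver cells is read through a cis-promoter reporter transcript, sampled 24 h after dosing. Detection uses RT-PCR with capillary electrophoresis; values come from bidirectional fitting relative to DMSO.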

[7] = ATG_AP_2_CIS: Attagene CIS-FACTORIAL HepG2 Assay for human Activator Protein 2 (AP-2) (AID 2282932); details: HepG2 AP-2 cis-reporter, Attagene transcription factor profiling; actives raise or lower the signal
How it was run: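 HepG2 cells were transiently transfected with multiple cis-promoter reporter transcription units and dosed for 24 h. Reporter mRNA was measured by RT-PCR with capillary electrophoresis fluorescence; bidirectional fits relative to DMSO baseline.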

[8] = molecular target: Retinoic acid receptor alpha (Homo sapiens) (UniProt P10276); test: ATG_DR5_RAR_CIS: Attagene CIS-FACTORIAL HepG2 Assay for human Retinoic Acid Receptor Alpha (RARE), DR5 submotif (AID 2282934); details: HepG2 Attagene cis-factorial RARE DR5 reporter, mRNA; actives raise or lower the signal
How it was run: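 Endpoint fitted in both directions relative to DMSO as negative control. It reflects DR5 cis-element reporter mRNA induction in transiently transfected HepG2 cells, measured 24 h after dosing through RT-PCR and fluorescent capillary electrophoresis.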

[9] = molecular target: Transcription factor E2F1 (Homo sapiens) (UniProt Q01094); test: ATG_E2F_CIS: Attagene CIS-FACTORIAL HepG2 Assay for human E2F Transcription Factor 1 (AID 2282935); details: HepG2 Attagene cis-reporter, E2F reporter RNA transcripts; actives raise or lower the signal
How it was run: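 HepG2 cells transiently transfected with multiplexed cis-element reporter units, dosed for 24 h. Reporter mRNA measured by RT-PCR, 6-FAM primer-extension labeling, HpaI digestion and capillary electrophoresis; bidirectional fit versus DMSO baseline.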

[10] = ATG_E_Box_CIS: Attagene CIS-FACTORIAL HepG2 Assay for human Enhancer Box (E-box) (AID 2282936); details: HepG2 E-box cis-reporter transcription, actives raise or lower the signal
How it was run: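 HepG2 cells transiently transfected with multiplexed cis-element reporter units sensing endogenous transcription factor activity; 24 h compound exposure. Reporter mRNA measured by RT-PCR, 6-FAM primer extension, HpaI digestion and capillary electrophoresis; bidirectional fit versus DMSO.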

[11] = ATG_M_61_CIS: Attagene CIS-FACTORIAL HepG2 Assay for M61 Transcription Factor (Internal Marker) (AID 2282937); details: HepG2 Attagene CIS-FACTORIAL M61 internal marker reporter; actives raise or lower the signal
How it was run: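 Cells were transfected with reporter units under cis-regulatory promoters, treated with chemicals for 24 h, then lysed for RNA. Reporter transcripts were quantified by RT-PCR and capillary electrophoresis, and activity was fitted bidirectionally against DMSO.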

[12] = ATG_EGR_CIS: Attagene CIS-FACTORIAL HepG2 Assay for human Early Growth Response 1 (EGR1) (AID 2282938); details: HepG2 Attagene CIS-FACTORIAL EGR reporter mRNA; actives raise or lower the signal
How it was run: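 Endogenous TF activity in HepG2 liver cells was gauged through cis-promoter reporter constructs transiently transfected. After 24 h dosing, reporter mRNA was quantified by RT-PCR and capillary electrophoresis, and curves fitted in both directions versus DMSO.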

[13] = ATG_M_19_CIS: Attagene CIS-FACTORIAL HepG2 Assay for M19 Transcription Factor (Internal Marker) (AID 2282939); details: HepG2 Attagene CIS-FACTORIAL M19 internal marker reporter; actives raise or lower the signal
How it was run: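 Readout: fluorescent reporter-transcript fragments by capillary electrophoresis after RT-PCR. Human HepG2 liver cells carried transfected MRTU constructs reporting endogenous transcription-factor activity; exposure 24 h. Gain or loss of signal fitted relative to DMSO.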

[14] = ATG_Ets_CIS: Attagene CIS-FACTORIAL HepG2 Assay for human Erythroblast Transformation Specific (ETS) (AID 2282941); details: HepG2 ETS cis-reporter transcription, actives raise or lower the signal
How it was run: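 HepG2 cells transiently transfected with cis-promoter reporter transcription units were dosed for 24 h; reporter mRNA was measured by RT-PCR, 6-FAM primer extension, HpaI digestion and capillary electrophoresis, with bidirectional fitting against DMSO baseline.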

[15] = ATG_FoxO_CIS: Attagene CIS-FACTORIAL HepG2 Assay for human Forkhead box O (FoxO) (AID 2282943); details: HepG2 Attagene cis-reporter, FoxO element, mRNA; actives raise or lower the signal
How it was run: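 Values reflect reporter mRNA induction or loss in HepG2 cells 24 h post-dosing, fitted bidirectionally with DMSO as negative control and baseline. Detection used RT-PCR and fluorescence capillary electrophoresis.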

[16] = ATG_GATA_CIS: Attagene CIS-FACTORIAL HepG2 Assay for human GATA Binding Protein (AID 2282944); details: HepG2 GATA cis-element reporter, Attagene multiplex mRNA; actives raise or lower the signal
How it was run: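 Read-out: fluorescent reporter mRNA fragments resolved by capillary electrophoresis after RT-PCR. Human liver HepG2 cells carried transiently transfected cis-regulated reporter constructs; chemicals incubated 24 h; gain or loss of signal fitted relative to DMSO.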

[17] = ATG_GLI_CIS: Attagene CIS-FACTORIAL HepG2 Assay for human Zinc Finger Protein GLI1 (AID 2282945); details: HepG2, Attagene cis-factorial reporter mRNA, GLI element; actives raise or lower the signal
How it was run: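 HepG2 cells transiently transfected with cis-promoter multiplexed reporter units report endogenous transcription factor activity. After 24 h chemical exposure, reporter mRNA was quantified by RT-PCR, 6-FAM labelling, HpaI digestion and capillary electrophoresis, with bidirectional fitting against DMSO.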

[18] = molecular target: Hepatocyte nuclear factor 3-beta (Homo sapiens) (UniProt Q9Y261); test: ATG_FoxA2_CIS: Attagene CIS-FACTORIAL HepG2 Assay for human Forkhead box A2 (FOXA2) (AID 2282942); details: HepG2 cis-reporter transcription factor activity, 24 h; actives raise or lower the signal
How it was run: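 Endogenous transcription factor activity was read in HepG2 cells carrying transiently transfected cis-promoter reporter units. After 24 h dosing, reporter mRNA was quantified by RT-PCR and capillary electrophoresis, and values fitted bidirectionally versus DMSO.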

[19] = ATG_BRE_CIS: Attagene CIS-FACTORIAL HepG2 Assay for human Bone Morphogenetic Protein (BMP) Response Element (BRE) (AID 2282933); details: HepG2 BMP response element reporter, Attagene transcription factor profiling; actives raise or lower the signal
How it was run: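 Read-out: reporter mRNA induction quantified by RT-PCR and capillary electrophoresis after 24 h chemical exposure of transfected HepG2 cells. Endogenous factor activity on the BMP response element; gain or loss fitted against DMSO baseline.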

Measured: AC50

Chain of Retinoic acid receptor alpha (Homo sapiens) (P10276 whole entry, looked up): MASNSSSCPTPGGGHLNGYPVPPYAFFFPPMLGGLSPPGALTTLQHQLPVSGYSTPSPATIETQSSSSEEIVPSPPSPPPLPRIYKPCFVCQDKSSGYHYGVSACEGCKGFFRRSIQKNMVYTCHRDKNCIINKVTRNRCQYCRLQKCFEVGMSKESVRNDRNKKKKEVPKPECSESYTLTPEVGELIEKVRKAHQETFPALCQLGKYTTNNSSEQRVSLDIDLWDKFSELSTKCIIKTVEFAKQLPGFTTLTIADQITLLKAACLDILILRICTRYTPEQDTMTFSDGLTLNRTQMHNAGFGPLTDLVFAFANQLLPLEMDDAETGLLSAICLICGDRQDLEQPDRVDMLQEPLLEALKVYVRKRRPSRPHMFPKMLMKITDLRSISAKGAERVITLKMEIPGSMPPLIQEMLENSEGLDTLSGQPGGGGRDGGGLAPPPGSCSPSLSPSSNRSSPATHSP
Chain of Aryl hydrocarbon receptor (Homo sapiens) (P35869 whole entry, looked up): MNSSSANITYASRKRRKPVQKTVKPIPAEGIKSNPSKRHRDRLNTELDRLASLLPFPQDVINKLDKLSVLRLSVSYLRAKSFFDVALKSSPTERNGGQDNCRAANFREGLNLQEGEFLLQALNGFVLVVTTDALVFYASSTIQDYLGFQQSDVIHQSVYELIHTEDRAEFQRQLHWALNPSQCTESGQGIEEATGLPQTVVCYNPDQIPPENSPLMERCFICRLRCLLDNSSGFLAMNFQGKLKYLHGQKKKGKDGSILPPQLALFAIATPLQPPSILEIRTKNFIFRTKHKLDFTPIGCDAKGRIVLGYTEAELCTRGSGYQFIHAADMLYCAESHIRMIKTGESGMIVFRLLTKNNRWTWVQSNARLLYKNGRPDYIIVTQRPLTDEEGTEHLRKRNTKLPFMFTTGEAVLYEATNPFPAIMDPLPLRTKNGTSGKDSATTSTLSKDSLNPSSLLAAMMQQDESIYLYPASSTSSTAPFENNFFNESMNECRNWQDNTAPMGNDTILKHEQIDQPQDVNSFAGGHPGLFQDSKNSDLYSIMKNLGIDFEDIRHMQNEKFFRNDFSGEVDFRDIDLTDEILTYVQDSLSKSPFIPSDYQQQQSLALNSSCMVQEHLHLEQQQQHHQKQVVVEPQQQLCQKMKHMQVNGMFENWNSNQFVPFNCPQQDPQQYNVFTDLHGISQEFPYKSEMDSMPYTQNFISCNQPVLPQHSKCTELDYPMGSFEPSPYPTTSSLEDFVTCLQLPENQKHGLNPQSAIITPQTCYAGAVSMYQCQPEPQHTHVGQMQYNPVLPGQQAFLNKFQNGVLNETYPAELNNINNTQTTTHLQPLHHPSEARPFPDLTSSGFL
Chain of Transcription factor E2F1 (Homo sapiens) (Q01094 whole entry, looked up): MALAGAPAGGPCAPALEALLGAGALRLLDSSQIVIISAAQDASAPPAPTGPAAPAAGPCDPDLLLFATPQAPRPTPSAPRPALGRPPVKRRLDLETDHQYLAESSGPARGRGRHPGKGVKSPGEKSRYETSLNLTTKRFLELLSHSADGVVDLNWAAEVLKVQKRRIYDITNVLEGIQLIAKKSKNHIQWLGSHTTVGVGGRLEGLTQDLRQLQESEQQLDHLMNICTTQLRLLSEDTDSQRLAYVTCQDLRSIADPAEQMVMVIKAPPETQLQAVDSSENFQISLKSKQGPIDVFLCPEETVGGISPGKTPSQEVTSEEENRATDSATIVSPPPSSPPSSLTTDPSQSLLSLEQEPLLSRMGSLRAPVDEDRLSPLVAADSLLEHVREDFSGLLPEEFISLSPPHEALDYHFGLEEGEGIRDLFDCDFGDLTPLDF
Chain of CCAAT/enhancer-binding protein beta (Homo sapiens) (P17676 whole entry, looked up): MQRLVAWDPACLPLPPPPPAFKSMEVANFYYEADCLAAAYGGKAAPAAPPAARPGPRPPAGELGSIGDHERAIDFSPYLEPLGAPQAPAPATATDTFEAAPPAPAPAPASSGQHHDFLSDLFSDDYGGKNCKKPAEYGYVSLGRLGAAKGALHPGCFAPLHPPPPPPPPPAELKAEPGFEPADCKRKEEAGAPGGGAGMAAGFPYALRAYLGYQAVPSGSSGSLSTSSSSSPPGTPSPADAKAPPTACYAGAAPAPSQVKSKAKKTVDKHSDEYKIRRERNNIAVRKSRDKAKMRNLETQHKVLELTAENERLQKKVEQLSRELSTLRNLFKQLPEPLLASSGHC
Chain of Hepatocyte nuclear factor 3-beta (Homo sapiens) (Q9Y261 whole entry, looked up): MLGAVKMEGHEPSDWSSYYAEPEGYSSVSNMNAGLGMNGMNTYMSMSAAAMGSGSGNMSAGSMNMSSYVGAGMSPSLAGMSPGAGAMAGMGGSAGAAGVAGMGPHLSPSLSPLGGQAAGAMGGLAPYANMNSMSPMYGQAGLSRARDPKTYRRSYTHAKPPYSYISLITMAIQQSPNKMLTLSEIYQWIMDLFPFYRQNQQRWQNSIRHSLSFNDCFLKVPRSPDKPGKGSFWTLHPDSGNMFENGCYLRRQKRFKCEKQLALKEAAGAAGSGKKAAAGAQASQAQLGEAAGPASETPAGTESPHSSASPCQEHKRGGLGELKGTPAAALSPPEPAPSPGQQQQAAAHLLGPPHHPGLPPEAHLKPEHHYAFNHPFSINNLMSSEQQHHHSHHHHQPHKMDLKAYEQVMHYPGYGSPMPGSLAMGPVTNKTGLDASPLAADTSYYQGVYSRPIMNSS

N#Cc1cscn1
active: [5] 34.7 µM
not listed: [18] | [19]
inactive: all other assays above

O=C1OC[C@H](Cc2cccc(O)c2)[C@H]1Cc1cccc(O)c1
active: [4] 13.9 µM
not listed: [19]
inactive: all other assays above

O=Cc1ccccc1S(=O)(=O)O
not listed: [19]
inactive: all other assays above

CCCCCCCCCCCCN1CCCCCC1=O
active: [4] 18.6 µM | [6] 11.1 µM | [19] 16.4 µM | [10] 16.3 µM
not listed: [7] | [8]
inactive: all other assays above

CCCCN(CCCC)C(=O)N(CCCC)CCCC
active: [2] 44.5 µM | [4] 27.9 µM | [6] 58.5 µM | [17] 51.7 µM
not listed: [7] | [9] | [18]
inactive: all other assays above

CC(=O)CC(=O)Nc1ccccc1
not listed: [7] | [8]
inactive: all other assays above

O=CCc1ccccc1
not listed: [7] | [16]
inactive: all other assays above

c1ccc(CN(Cc2ccccc2)Cc2ccccc2)cc1
active: [4] 18.4 µM | [17] 100 µM
not listed: [7] | [14] | [18]
inactive: all other assays above
